Data as given in paper PMC5540273 (PLoS ONE, 2017).

Key:
Settings in all cases: concentration: 1 μM, replicates: in singlicate; n = 1
AKT3 = system: AKT3
ALK = system: ALK
AMPK-alpha1 = system: T1, AMPK-alpha1
T1 construct: gene PRKAA1

AMPK-alpha2 = system: T2, AMPK-alpha2
T2 construct: gene PRKAA2

ANKK1 = system: ANKK1
ARK5 = system: T3, ARK5
T3 construct: gene NUAK1

ASK1 = system: T4, ASK1
T4 construct: gene MAP3K5

ASK2 = system: T5, ASK2
T5 construct: gene MAP3K6

AURKA = system: AURKA
AURKB = system: AURKB
AURKC = system: AURKC
AXL = system: AXL
BIKE = system: T6, BIKE
T6 construct: gene BMP2K

BLK = system: BLK
BMPR1A = system: BMPR1A
BMPR1B = system: BMPR1B
BMPR2 = system: BMPR2
BMX = system: BMX
BRAF = system: BRAF
BRK = system: T7, BRK
T7 construct: gene PTK6
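Note: KINOMEscan kinase panel screen.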

Compound	%Inh (AKT3) [%]	%Inh (ALK) [%]	%Inh (AMPK-alpha1) [%]	%Inh (AMPK-alpha2) [%]	%Inh (ANKK1) [%]	%Inh (ARK5) [%]	%Inh (ASK1) [%]	%Inh (ASK2) [%]	%Inh (AURKA) [%]	%Inh (AURKB) [%]	%Inh (AURKC) [%]	%Inh (AXL) [%]	%Inh (BIKE) [%]	%Inh (BLK) [%]	%Inh (BMPR1A) [%]	%Inh (BMPR1B) [%]	%Inh (BMPR2) [%]	%Inh (BMX) [%]	%Inh (BRAF) [%]	%Inh (BRK) [%]
Cl.c1ccc(Cn2ncc3cc(Nc4ncnc5ccccc45)ccc32)cc1 [GW273749]	0	16	0	0	0	0	0	1	10	8	0	0	0	17	0	0	0	0	0	0
Cc1ccc(C)c(NC(=O)NCCNc2ccnc(Nc3ccc(F)cc3)n2)c1 [GSK1379878]	0	2	10	0	5	0	0	0	7	0	15	0	20	33	0	0	0	0	0	1
CN1c2ccc(-c3ccc(C(=O)NCCO)cc3)cc2-c2[nH]ncc2S1(=O)=O	12	44	16	0	0	0	34	3	0	37	9	17	10	26	19	16	0	13	19	0
CC(C)N1CCC(n2cnc(-c3ccc(F)cc3)c2-c2ccnc(N)n2)CC1 [SB-223132]	0	12	0	11	0	0	1	0	0	0	51	5	32	2	10	0	0	9	0	5
Nc1nc(-c2ccccn2)c(-c2ccnc3ccccc23)s1 [GW548057]	0	17	14	1	20	24	2	0	17	0	25	8	33	9	0	35	32	9	0	1
Clc1cc(Nc2ncnc3cc[nH]c23)ccc1OCc1ccccn1	5	0	20	0	20	0	5	0	35	13	0	19	0	0	25	8	17	20	0	4
NC(=O)c1sc(-n2cnc3ccccc32)cc1OCc1ccccc1F [GSK1024306]	0	5	6	0	0	31	0	0	0	0	38	0	60	0	0	0	27	6	0	14
CSc1nn2c(=O)cc(N3CCOCC3)nc2n1Cc1cccc(Cl)c1Cl [GSK2347225]	1	30	11	20	19	7	14	0	21	0	11	45	29	52	19	1	0	6	0	17
CSc1ccc(NC2=C(c3ccccc3Cl)C(=O)NC2=O)cc1 [SB-342411]	0	0	25	0	20	0	0	0	21	2	13	3	19	0	0	0	5	34	21	14
O=C(Nc1ccccc1F)NC1CCN(c2ccnc(Nc3ccc(F)cc3)n2)C1 (stereo not drawn) [GSK1379722]	0	26	2	21	0	12	8	16	0	38	30	0	8	16	0	0	13	7	7	5
Fc1cccc(COc2ccc(Nc3ncnc4sc(-c5ccc[nH]5)cc34)cc2Cl)c1 [GW707818]	0	0	10	36	12	6	21	0	6	0	9	0	24	0	25	0	1	6	0	0
CCC(CC)(CC)n1cnc2c(N)ncnc21 [SKF-97620]	2	0	8	54	17	0	2	26	28	24	0	0	0	0	7	16	53	0	10	0
COc1cc2c(Nc3cccc(NC(=O)c4ccccc4)c3)ncnc2cc1OCCCN1CCOCC1 [GSK223810]	0	21	18	12	16	0	0	3	25	23	51	42	42	58	9	0	0	33	34	18
CS(=O)(=O)CCNCc1nc(-c2ccc3ncnc(Nc4ccc(OCc5cccc(F)c5)c(Cl)c4)c3c2)cs1.Cl [GW583340]	0	0	0	0	0	11	11	0	5	0	0	0	0	25	0	0	0	0	0	0
CNc1nccc(-c2c(-c3ccc(F)cc3)ncn2C2CCN(C)CC2)n1 [SB-222903]	0	0	0	16	0	4	0	0	6	0	0	0	0	36	0	0	11	0	0	0
